CYP2C19 inhib = blocks human cytochrome P450 2C19 | P33261 | CYP2C19 Supersomes, luciferin-H EGE luminescence, 30 min | inhibition, % at 5 µM | actives 21% (n = 96,000) | AID 778;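 active means CYP2C19 inhibition above a set limit at 5 µM in the primary screen, cut at about 50% in these data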
sEH inh = blocks human soluble epoxide hydrolase activity; P34913; recombinant human sEH enzymatic activity assay; AID 707; inhibition, % at 2 µM; actives 0.34% (n = 91,000); in the data active means inhibition above about 80%
CYP2C9 act = increases human cytochrome P450 2C9 activity; actives 1.4% (n = 96,000); recombinant CYP2C9, luciferin-H conversion, luminescence; hits give high values; factor 1 = untreated enzyme, 0 = blocked; activation factor at 5 µM;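 active means activation factor of 2 or more for CYP2C9 at a 5 µM dose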
Target sequence (P11712 whole entry, looked up): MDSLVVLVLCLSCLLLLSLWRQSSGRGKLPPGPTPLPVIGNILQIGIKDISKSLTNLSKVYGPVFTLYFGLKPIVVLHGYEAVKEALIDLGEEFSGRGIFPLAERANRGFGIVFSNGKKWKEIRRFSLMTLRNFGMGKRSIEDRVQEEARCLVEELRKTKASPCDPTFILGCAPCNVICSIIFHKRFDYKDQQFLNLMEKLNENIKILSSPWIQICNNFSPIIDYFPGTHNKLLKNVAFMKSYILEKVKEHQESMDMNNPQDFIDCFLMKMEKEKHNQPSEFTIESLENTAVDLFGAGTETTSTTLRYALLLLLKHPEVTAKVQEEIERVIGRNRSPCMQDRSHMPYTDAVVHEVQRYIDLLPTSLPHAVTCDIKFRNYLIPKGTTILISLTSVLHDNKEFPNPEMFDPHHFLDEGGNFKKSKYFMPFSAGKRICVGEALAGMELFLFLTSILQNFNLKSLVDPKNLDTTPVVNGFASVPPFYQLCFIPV
sEH activator = soluble epoxide hydrolase (human) activation. P34913. purified human sEH enzymatic activity, activator screen. activation, % at 2 µM. actives 0.04% (n = 91,000). AID 717; in the data active means activation above about 37%
CYP2C19 activ = cytochrome P450 2C19 (human) activation; P33261; recombinant CYP2C19, luciferin-H EGE luminescence; hits give high values; 0 = fully inhibited enzyme, 1 = untreated enzyme; activation factor at 5 µM; 96,000 tested, under 10 active;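 active means activation factor of at least 2 at 5 µM in the primary screen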
CYP2C9 inhib = inhibitors of human CYP2C9; P11712; CYP2C9 Supersomes, luciferin-H conversion, luminescence; inhibition, % at 5 µM; actives 20% (n = 96,000); AID 777;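 active means blocking of liver enzyme CYP2C9 beyond about 50% at 5 µM, limit read from the data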
Numbers stand for hits; 0 = inactive; - = no result given. This is a sample that favours compounds with a hit; in the whole collection about 27% have one here.

SMILES	CYP2C19 inhib	sEH inh	CYP2C9 act	sEH activator	CYP2C19 activ	CYP2C9 inhib
CC(Oc1ccc(Cl)cc1Cl)c1nc(-c2ccc(NC(=O)c3ccccn3)cc2)no1 (stereo not drawn)	-	0	-	0	-	-
O=P(c1ccccc1)(c1ccccc1)C(c1ccco1)N1CCOCC1 (stereo not drawn)	0	0	0	0	0	0
Cc1cc(NC(=O)c2cc(-c3ccncc3)nc3c(C)cccc23)no1	90	0	0	0	0	97
Cc1ccc(NC(=O)N(CCCN2CCOCC2)Cc2cccs2)cc1C	63.4	0	0	0	0	52.9
C=CCn1c(SCc2nc(N)nc(N(C)C)n2)nnc1-c1cccnc1	0	0	0	0	0	0
CN(Cc1ccccc1)Cc1nc2c(c(=O)n(C)c(=O)n2C)n1CCCc1ccccc1	83	0	0	0	0	94
O=c1cc(-c2ccncc2)oc2ccccc12	86	0	0	0	0	0
O=C(Nc1ccc2c(c1)CCC2)c1cnccn1	68.1	0	0	0	0	0
CC1CCc2nc3ccc(S(=O)(=O)N4CCC(C(=O)NC5CCCC5)CC4)cc3c(C(=O)O)c2C1 (stereo not drawn)	0	0	0	0	0	59.8
CC(C)Nc1nc(Oc2ccc(Cl)cc2)cc(C(F)(F)F)n1	0	0	0	0	0	0
CCOC(=O)N1CCN(C(=O)c2oc(=O)c3ccccc3c2-c2ccc(C)cc2)CC1	60	0	0	0	0	59
O=C(Nc1sc2c(c1C(=O)O)CCC2)c1ccco1	62	0	0	0	0	53
CC(/C=C/c1ccco1)=N/NC(=O)Cc1cccs1	0	0	0	0	0	0
Cc1ccccc1Cn1ccc(-c2ccc3c(c2)OCO3)n1	58	0	0	0	0	50
Cc1csc(C(=O)O)c1-n1cccc1	0	0	0	0	0	0
CC(C)NC(=O)CC(c1ccccc1)c1cc(Br)ccc1O (stereo not drawn)	95	0	0	0	0	90
O=C(C1CCCN(S(=O)(=O)c2ccc(Cl)cc2)C1)N(Cc1cccs1)C1CC1 (stereo not drawn)	69	-	0	-	0	0
CN(C(=S)Nc1ccccc1F)C1(c2ccccc2Cl)CCCCC1=O (stereo not drawn)	82	-	0	-	0	0
O=C(O)CCc1ccc(-c2ccccc2)n1CC1CCCO1 (stereo not drawn)	64.2	0	0	0	0	0
COC(=O)C1=C(C)N=C2SCCC(=O)N2C1c1cccs1 (stereo not drawn)	0	0	0	0	0	0
CCOC(=O)Cn1ncc(-c2ccccc2)c1N	-	0	-	0	-	-
COC(=O)CSC1=NS(=O)(=O)c2ccccc21	0	0	0	0	0	0
Cc1ccc(OCCCCn2ccnc2)c(Cl)c1	100	0	0	0	0	98
Cc1cc(C)n(-c2ccc(C(=O)OCC(=O)Nc3ccc(S(=O)(=O)N4CCCCC4)cc3)cc2)n1	68.4	0	0	0	0	81.9
O=c1[nH]c2cccnc2n1Cc1ccccc1	51	0	0	0	0	94
SMILES	CYP2C19 inhib	sEH inh	CYP2C9 act	sEH activator	CYP2C19 activ	CYP2C9 inhib
COc1ccccc1C(=O)NCCn1cc(SCC(=O)Nc2cc(C)on2)c2ccccc21	-	0	-	0	-	-
O=C(C1CC(c2ccccc2O)=NO1)N1CCc2ccccc2C1 (stereo not drawn)	61.9	0	0	0	0	0
CCc1ccccc1N1CSC2=C(C#N)C(c3cc(OC)c(OC)cc3OC)CC(=O)N2C1 (stereo not drawn)	0	0	0	0	0	0
O=C(NCCCN1CCOCC1)C(Sc1ccccc1)c1ccccc1 (stereo not drawn)	0	0	0	0	0	0
CSc1ccccc1N=Cc1nc(-c2ccccc2)oc1O	68	0	0	0	0	0
CCC(Sc1nc(C)cc(C)n1)C(=O)Nc1ccc(Cl)cn1 (stereo not drawn)	-	0	-	0	-	-
COc1ccccc1NC(=O)CSc1nc2ccccc2c(=O)n1CCNC(C)=O	0	0	0	0	0	0
O=C(CCN1C(=O)CSC1=O)Nc1ccccc1	0	-	0	-	0	0
O=C(NCCc1nc2ccccc2[nH]1)c1ccco1	54.8	-	0	-	0	0
COc1ccccc1NC(=S)NNC(=O)c1ccc(O)cc1	0	0	0	0	0	0
O=C(Nc1cccnc1)C1COc2ccccc2O1 (stereo not drawn)	62	0	0	0	0	0
CCOC(=O)C1CCCN(C(=O)c2c(-c3ccccc3Cl)noc2C)C1 (stereo not drawn)	79	-	0	-	0	69
CC(C)(C)SCCNC(=O)CN1C(=O)c2ccccc2S1(=O)=O	0	0	0	0	0	0
O=C(c1ccccc1)c1ccccc1N/C=C/c1nnnn1-c1ccccc1	73.1	0	0	0	0	0
Cc1ccc(C)c(NC(=S)NCc2ccc3c(c2)OCO3)c1	56	0	0	0	0	0
COc1ccccc1N1CCN(S(=O)(=O)c2ccc3c4c(cccc24)C(=O)N3C)CC1	64.4	0	0	0	0	71.8
CSc1nsc(SCC(=O)N2CCCc3ccccc32)n1	99	0	0	0	0	80
O=C(Nc1ccccc1C(F)(F)F)N1CCC(n2c(=O)[nH]c3ccccc32)CC1	-	0	-	0	-	-
CCn1c2ccccc2c2cc(/C=N/n3c(C)nnc3C)ccc21	0	0	0	0	0	0
COCC(=O)NC1CCN(CC(=O)Nc2ccc(OC)cc2[N+](=O)[O-])CC1	0	0	0	0	0	0
CCN(CC)CCNC(=O)c1c(C)n(-c2ccccc2)c2cc(Br)c(OC)cc12	0	0	0	0	0	0
CCCOc1ccccc1C(=O)NC(CO)C(=O)O (stereo not drawn)	0	0	0	0	0	0
CCCN1C(=O)/C(=C/c2c(NCCCOC(C)C)nc3c(C)cccn3c2=O)SC1=S	0	0	0	0	0	0
CCOC(=O)C(=O)Nc1ccccc1C(=O)NC(C)C	0	0	0	0	0	0
CN(C)c1nc2n(c(=O)n1)C(C#N)CS2 (stereo not drawn)	-	0	-	0	-	-
SMILES	CYP2C19 inhib	sEH inh	CYP2C9 act	sEH activator	CYP2C19 activ	CYP2C9 inhib
O=C(CSc1ncn[nH]1)Nc1ccc(Cl)c(Cl)c1	63	0	0	0	0	0
COc1ccc(N(CC(O)Cn2nnc3ccccc32)S(=O)(=O)c2ccc(C)cc2)cc1 (stereo not drawn)	86	0	0	0	0	69
Cc1ccc(NC(=O)C2CCN(S(=O)(=O)c3cccc4cccnc34)CC2)nc1	68	0	0	0	0	0
Cc1cc(Nc2ccc3ccccc3c2)n2ncnc2n1	0	-	0	-	0	0
Cn1cc([N+](=O)[O-])c(C(=O)Nc2nc(-c3ccc(Cl)cc3)cs2)n1	0	0	0	0	0	0
CCn1c(CS(=O)Cc2ccc(Cl)cc2Cl)nnc1SCc1c(Cl)cccc1Cl (stereo not drawn)	0	0	0	0	0	0

Screening results (PubChem BioAssay)
